# In PubChem BioAssay (Tox21):
# Records with an inconclusive call do not appear. Entries that show only a call come without a potency. Calls of active or inactive are those of the source. The call rests on the fitted dose curve; in most records, active means well fitted inhibition curve with a large enough effect in the signal ratio in the repeat runs, with a control signal flat; inconclusive means weak or mixed curves, or effect the other way; inactive means flat fitted curve, though single readings scatter; the % refers to the signal ratio.
# Target: D(2) dopamine receptor (Homo sapiens) (UniProt P14416)
# Sequence (P14416 whole entry, looked up): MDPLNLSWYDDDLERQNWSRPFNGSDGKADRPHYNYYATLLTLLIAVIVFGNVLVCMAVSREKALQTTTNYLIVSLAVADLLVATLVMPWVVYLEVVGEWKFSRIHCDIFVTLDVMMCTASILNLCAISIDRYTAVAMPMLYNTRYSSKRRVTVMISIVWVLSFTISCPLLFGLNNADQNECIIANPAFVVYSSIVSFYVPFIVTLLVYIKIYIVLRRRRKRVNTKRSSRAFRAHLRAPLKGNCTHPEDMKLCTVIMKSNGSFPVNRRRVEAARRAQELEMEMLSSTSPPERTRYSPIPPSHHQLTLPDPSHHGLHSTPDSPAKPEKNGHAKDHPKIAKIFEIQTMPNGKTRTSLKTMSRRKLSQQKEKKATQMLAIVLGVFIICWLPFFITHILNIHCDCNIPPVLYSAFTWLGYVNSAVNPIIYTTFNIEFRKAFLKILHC
# Assay: Dopamine D2 receptor (DRD2) small molecule antagonists, cell-based qHTS assay (AID 1963595)
# Details: HEK293-DRD2 cAMP HTRF antagonist mode; series mostly up to 92.4 µM
# Text: National Center for Advancing Translational Sciences [NCATS]
# Division of Preclinical Innovation [DPI]
# U.S. Environmental Protection Agency [EPA]
# National Institutes of Environmental Health Sciences [NIEHS]
# National Toxicology Program [NTP]
# U.S. Food and Drug Administration [FDA]
# DRD2 is the D2 subtype of the dopamine receptor, which is coupled to Gi subtype of G protein-coupled receptor. This G protein-coupled receptor inhibits adenylyl cyclase activity. The DRD2-HEK293 cell line stably expressing D2 dopamine receptor can be used for screening agonists and antagonists of interactions between D2 and its ligands. The Hek293-DRD2 cAMP assay is based on HTRF technology. It measures changes of cAMP accumulation in response to Gi coupled GPCR activation or inhibition.
# Tox21 Assay Protocol Summary:
# DRD2-Hek293 cells were dispensed at 600 cells/3uL/well in 1536-well white plates using a Multidrop Dispenser. After the assay plates were incubated at a 37 C/5% CO2 incubator for 24 h, 1 uL of Ro20-1724 at final concentration of 0.1 mM was transferred to the assay plate by a Flying Reagent Dispenser. Following Ro20-1724 addition, 23 nL of compound dissolved in DMSO, positive controls or DMSO only was added to the assay plates via Wako pintool station. The assay plates were incubated at room temperature for 10 min. Next, 1 uL of mixture of NKH477 (final concentration at 200 nM) and quinpirole (final concentration at 12 nM) was added into the plates. After the assay plates were incubated at room temperature for an additional 30 min, 2.5 ul/well of cAMP-d2 and 2.5 ul/well of anti-cAMP-cryptate were added respectively into the assay plates using a Flying Reagent Dispenser. The plates were incubated at room temperature for 1 h. The fluorescence intensity in the plates was measured at 340 nm excitation and 665 & 620 nm emission by an Envision plate reader.
row,Compound,Potency
1,CC(CN1CC(=O)NC(=O)C1)N1CC(=O)NC(=O)C1 (stereo not given),inactive
2,O=C(CCCl)NCc1ccccc1,inactive
3,NC(=O)CC[C@@H]1NC(=O)[C@H](Cc2ccccc2)NC(=O)[C@H](Cc2ccc(O)cc2)NC(=O)CCSSC[C@@H](C(=O)N2CCC[C@H]2C(=O)N[C@@H](CCCN=C(N)N)C(=O)NCC(N)=O)NC(=O)[C@H](CC(N)=O)NC1=O,inactive
4,O=C1c2ccccc2C(=O)C1c1nc2ccccc2c(Br)c1O,inactive
5,CCC(C(=O)O)c1ccc(N2Cc3ccccc3C2=O)cc1 (stereo not given),inactive
6,CC(=O)OCC[N+](C)(C)C,inactive
7,CCC(=O)c1cccc(Cl)c1,inactive
8,O=C(c1ccccc1)c1ccc2n1CCC2C(=O)O (stereo not given),inactive
9,NC1[C@H]2CN(c3nc4c(cc3F)c(=O)c(C(=O)O)cn4-c3ccc(F)cc3F)C[C@@H]12 (stereo not given in full),inactive
10,O=C(Nc1ccccc1)Nc1ccccc1,inactive
11,COc1ccccc1N1CCN(CC(O)COc2cc(OC)c(OC)c(OC)c2)CC1 (stereo not given),inactive
12,COc1ccccc1NC(=O)c1cc2ccccc2cc1O,inactive
13,CC(C)(C)OC(=O)N1C[C@@H](F)C[C@H]1C(=O)O,inactive
14,COC(=O)C(C)(C)C,inactive
15,CCOCCOCCOC(C)=O,inactive
16,O=C(c1ccccc1)c1ccc(Cl)cc1,inactive
17,Cc1ccc(OC(=O)c2ccccc2O)cc1,inactive
18,CCCOc1ccccc1-c1nc2n[nH]nc2c(=O)[nH]1,inactive
19,CCCCC(CC)CN (stereo not given),inactive
20,CCCn1cnc2c1c(=O)n(CCCCC(C)=O)c(=O)n2C,inactive

row,Compound,Potency
1,O=C(O)c1cccc(Oc2ccccc2)c1,inactive
2,CNC(=O)c1c(I)c(NC(=O)CCCCC(=O)Nc2c(I)c(C(=O)O)c(I)c(C(=O)NC)c2I)c(I)c(C(=O)O)c1I,inactive
3,CCOC(=O)CC,inactive
4,CNCCc1ccccn1,inactive
5,CN(C)Cc1ccccc1,inactive
6,CCCCCCCCCCCCN1CCOCC1,inactive
7,CCCC(C)C=O (stereo not given),inactive
8,N[C@H]1C(O)O[C@H](CO)[C@H](O)[C@@H]1O (stereo not given in full),inactive
9,N#CCc1ccccc1[N+](=O)[O-],inactive
10,NC1CCN(c2nc3c(cc2F)c(=O)c(C(=O)O)cn3-c2ccc(F)cc2F)C1 (stereo not given),inactive
11,C[N+]1(C)[C@@H]2CC(OC(=O)[C@H](CO)c3ccccc3)C[C@H]1[C@@H]1O[C@@H]12 (stereo not given in full),inactive
12,O=C(O)c1c(Cl)cccc1Cl,inactive
13,C=C(C)C1CC=C(C)C(O)C1 (stereo not given),inactive
14,CCN(CC)CCc1nc(-c2ccccc2)no1,inactive
15,CC(C)[C@H](N)C(=O)OCCOCn1cnc2c(=O)[nH]c(N)nc21,inactive
16,CCCc1ncc(C(=O)O)s1,inactive
17,O=C(O)CCNC(=O)c1ccccc1,inactive
18,CCOC(=O)C(O)c1ccccc1 (stereo not given),inactive
19,CO[C@@H]1COCC[C@@H]1N[C@@H]1CC[C@@](C(=O)N2CCc3ncc(C(F)(F)F)cc3C2)(C(C)C)C1,inactive
20,Cc1ccc2oc(CN(Cc3ccccc3)C(=O)Nc3c(F)cc(F)cc3F)c(-c3ccc(Cl)cc3)c2c1,inactive
